# Screening data: PubChem, National Center for Advancing Translational Sciences (NCATS)
# A selection: hits, their analogues and other compounds. The true share with any hit is near 9.3%.
# ELG1 repair inh – blocks ELG1-dependent DNA repair in HEK293T cells. Potency, µM (doses to about 46.1 µM), without a hit: top-dose activity change, negative = inhibition, hits mostly inhibitors. HEK293T ELG1-luciferase reporter, luminescence, 16 h; DNA damage induced by 5-fluorouridine. hit rate 2.3% among 330,000; further: on the % scale 0 is the no-effect control and ±100 the full control effect; nearly all actives have a fitted effect of over 55% in size
#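 Quantitative HTS, concentration-response format. 2,000 cells/well co-treated with 5-fluorouridine and compound, 16 hr in 5% CO2 at 37 °C; ONE-Glo luminescence read after 30 min.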
# FLuc modulator – firefly luciferase modulation, counter-screen for miR-21 project; P08659; purified FLuc, Km substrates, luminescence inhibition; Potency, µM (titrated, usually from 57.5 µM), for inactives: top-dose activity change, negative = inhibition, actives largely listed as inhibitors; hit rate 6.9% among 360,000;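 further: plate controls were vehicle for no effect and reference inhibitor for full effect; nearly all actives have a fitted effect of over 55% in size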
# Target sequence (P08659 whole entry, looked up): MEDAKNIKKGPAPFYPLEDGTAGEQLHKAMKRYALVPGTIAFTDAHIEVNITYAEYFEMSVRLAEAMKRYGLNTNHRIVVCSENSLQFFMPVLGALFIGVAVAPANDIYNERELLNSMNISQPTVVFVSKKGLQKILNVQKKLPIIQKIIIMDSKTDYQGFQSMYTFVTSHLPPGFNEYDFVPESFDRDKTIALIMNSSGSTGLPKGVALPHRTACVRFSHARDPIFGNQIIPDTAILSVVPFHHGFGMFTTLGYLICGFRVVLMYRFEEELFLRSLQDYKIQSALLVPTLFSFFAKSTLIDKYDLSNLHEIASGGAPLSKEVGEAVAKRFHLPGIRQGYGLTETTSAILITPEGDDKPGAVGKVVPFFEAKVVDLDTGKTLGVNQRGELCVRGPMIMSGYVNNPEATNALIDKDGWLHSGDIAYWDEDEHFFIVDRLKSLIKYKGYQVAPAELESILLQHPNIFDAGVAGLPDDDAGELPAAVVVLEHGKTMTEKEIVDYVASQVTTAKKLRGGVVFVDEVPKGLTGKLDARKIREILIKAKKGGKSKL
#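 Purified P. pyralis luciferase, 10 nM final, with Km-level 10 uM D-luciferin and 10 uM ATP in 50 mM Tris acetate pH 7.5, 10 mM Mg acetate, 0.01% Tween-20, 0.05% BSA; 6-point qHTS titration about 60 µM downward; luminescence read.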
# SMN2 splice enh – increases expression of the SMN2 splice variant; HEK293 SMN2-luciferase splicing reporter, luminescence, 30-36 h; Potency, µM (series often up to 46.1 µM), without a hit: at the top dose activity change, positive = activation, hits mostly activators; hit rate 2.8% among 210,000; AID 1458; further: % of control where 0% means no effect; nearly all actives have a fitted effect of over 55% in size
#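 qHTS luciferase splicing reporter: luminescence rises when SMN2 exon 7 is included in transfected HEK293 cells. Compound exposure lasted 30-36 h at 37C, with 4.5 mM final sodium butyrate as control, followed by a ONE-Glo read.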
# Rab9 prom act – activators of Rab9 promoter; Huh7 Rab9 promoter-luciferase reporter, luminescence, 24 h; Potency, µM (top dose mostly 9.22 µM), for inactives: at the highest dose activation, negative = inhibition, actives largely listed as activators; hit rate 2.8% among 320,000; AID 485297; further: % of control where 0% means no effect; nearly all actives have a fitted effect of over 60% in size
#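 Stable Rab9-luc Huh7, 1500 cells/well, 2 h settle; cmpd in DMSO, 24 h, 37 °C/5% CO2; luciferase reagent 10 min RT; luminescence.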
# NPC1 prom act – NPC1 promoter activation; Huh7 NPC1 promoter luciferase reporter, 24 h; Potency, µM (highest dose often 9.22 µM), for the others: at the top dose activation, hits mostly activators; hit rate 2.4% among 320,000; AID 485313; further: % of control where 0% means no effect; nearly all actives have a fitted effect of over 60% in size
#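 Readout is luciferase luminescence, reflecting NPC1 promoter activation in stably transfected Huh7 cells after 24 h compound exposure at 37 °C in reduced-serum medium with 10% FBS.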
# ELG1 genotox – inducers of genotoxicity in HEK293T ELG1-luciferase cells; AID 504466; hit rate 1.3% among 330,000; HEK293T ELG1-luciferase reporter, luminescence, 16 h; Potency, µM (titrated, usually from 46 µM), for inactives: top-dose activity change, positive = activation, most hits filed as activators; further: % of control where 0% means no effect; nearly all actives have a fitted effect of over 60% in size
#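 Cells (2,000/well) expressing the ELG1-luciferase fusion are dosed by pin tool and kept 16 hr at 37 °C, 5% CO2. Signal comes from ONE-Glo luciferase reagent after 30 min at room temperature.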
# An asterisk follows results filed as active; ? = inconclusive; . = no result given; [ ] = remark or other dose. The call rests on the fitted dose curve; in most records, active means well fitted curve in the direction sought with a large enough effect; inconclusive means small, poorly fitted or top-dose-only effect, or another doubt; inactive means no such curve, though single readings can be large; an effect the other way counts as inactive or inconclusive. Potency means the concentration at half of the fitted maximal effect.
SMILES,ELG1 repair inh,FLuc modulator,SMN2 splice enh,Rab9 prom act,NPC1 prom act,ELG1 genotox
CC(N=C(NC#N)Nc1ccncc1)C(C)(C)C (stereo unspecified),-25.5%,7.0%,4.0%,-7.3%[46.1 µM],3.1%[46.1 µM],-2.3%
Cc1c(C(=O)Nc2cnccn2)oc2ccccc12,?,15.1µM*,11.2µM*,29.2%,14.1%,?
Cc1cc(OCC(=O)NCCO)cc(C)c1Cl,10.7%,0.5%,-18.2%,7.9%,0.7%,1.2%
COc1ccc(Cn2c(C)ccc2C)cc1,-16.5%,-0.3%,6.5%,-2.3%,0.3%,9.0%
Cc1nc(NCCc2cnc[nH]2)c2oc3ccccc3c2n1,5.3%,0.7%,3.5%,?,0.0%,5.0%
Cn1c(=N)n(CC(=O)c2cccs2)c2ccccc21,?,10.7µM*,?,24.0%,19.9%,?
Cc1ccc(-n2ncc3c(NC4CCCCCC4)ncnc32)cc1Cl,.,2.69µM*,.,.,.,.
COCCNc1nc2c(S(=O)(=O)c3cc(C)ccc3C)nnn2c2ccccc12,?,-1.5%,-16.3%,3.1%,-1.4%,-7.9%
Cc1ccc(/C=c2\sc3nc(-c4ccco4)nn3c2=O)o1,3.0%,?,13.9%,-0.7%,5.3%,-5.4%
Cc1cccc(NC(=O)c2sc(C)nc2C)c1,?,23.9µM*,?,?,?,15.0%
O=C(NCC1CCCO1)c1cn(-c2ccccc2)nc1-c1ccc(F)cc1 (stereo unspecified),-13.3%,10.7µM*,.,7.2%,2.9%,-2.0%
COc1ccccc1C(=O)OCCN=C1NS(=O)(=O)c2ccccc21,-2.3%,-1.2%,.,-0.7%,-1.6%,0.1%
O=C(CSc1nnc(NC(=O)c2c(F)cccc2F)s1)Nc1ccccc1F,?,?,.,23.3%,4.0%,14.7%
CCN(C(=O)CSc1nnc(Cn2nnc3ccccc32)o1)c1nc(-c2ccccc2)cs1,18.4µM*,-0.2%,-67.1%,19.2%,-0.3%,-10.0%
Cn1cnc2cc(NCc3ccc(Cl)cc3)ccc21,?,16.9µM*,.,0.891µM*,2.51µM*,?
COc1cccc(C(=O)NCCS(=O)(=O)N2CCC3(CC2)OCCO3)c1,-0.9%,-2.0%,.,0.2%,-2.3%,2.9%
O=C(/C=C/c1cc2ccccc2o1)c1ccccc1O,?,2.39µM*,.,?,?,?
CN1CC2(Cc3c1ccc1ccccc31)C(=O)OC(C)(C)OC2=O,?,-0.3%,0.4%,-2.1%,-17.3%,-2.0%
Cc1ccc(NC(=S)N2CCN(Cc3ccccc3)CC2)cc1,5.4%,12µM*,-58.2%,13.9%,-0.2%,34.3%
O=C1Nc2ccccc2/C1=C/c1cnc(-c2ccccc2)[nH]1,?,?,.,3.98µM*,2.82µM*,?
Cn1cc(S(=O)(=O)N2CCC3(CC2)OCCO3)c(=O)n(C)c1=O,12.9%,-0.3%,.,0.4%,-5.8%,4.2%
CC(=O)Nc1ccc(S(=O)(=O)Oc2cccc(N3C(=O)C4CC=CCC4C3=O)c2)cc1 (stereo unspecified),23.1µM*,0.8%,-5.9%,0.1%,0.4%,1.6%
Cc1ccc(-c2nc(-c3ccncc3)no2)cc1C,?,0.757µM*,.,0.562µM*,0.708µM*,2.31µM*
CC(NC(=O)C(C)N1c2cccc3cccc(c23)S1(=O)=O)c1ccccc1 (stereo unspecified),?,-0.4%,.,0.9%,-3.2%,-13.8%
CCOc1ccc2oc(C(=O)N(C)CC(=O)Nc3ccc(OCC)c(OCC)c3)c(C)c2c1,?,6.1%,.,2.4%,-6.8%,-0.9%
SMILES,ELG1 repair inh,FLuc modulator,SMN2 splice enh,Rab9 prom act,NPC1 prom act,ELG1 genotox
O=C(CSc1nc2ccc(Cl)cc2[nH]1)c1cccs1,?,13.5µM*,.,27.8%,12.4%,16.3%
CCC(C(=O)N1CCN(c2ccc(OC)cc2)CC1)n1nc(C)n2c(cc3occc32)c1=O (stereo unspecified),.,-8.8%,-29.6%,.,.,.
Cc1[nH]nc(N=CC2=C(O)CC(C)(C)CC2=O)c1-c1ccc(Cl)cc1,10.3%,16.9µM*,-7.4%,-2.1%,-0.1%,-4.0%
O=C(Nc1ccc(-c2nnc3n2CCCCC3)cc1)c1cc2ccccc2o1,?,-4.5%,-2.1%,1.4%,1.9%,-3.7%
COC(=O)c1ccc(COc2ccc(NC(C)=O)cc2)o1,14.1%,0.7%,.,-1.1%,-6.4%,2.1%
COc1cccc(Nc2nc3ccc(OC)cc3s2)c1,?,4.26µM*,20µM*,4.47µM*,?,?
CCOC(=O)c1c(NC(=O)CC)sc(C(=O)NC2CCCC2)c1C,-27.8%,-3.2%,.,?,2.9%,7.1%
Cc1ccc2c(c1)sc(=NC(=O)c1cccs1)n2C,?,0.151µM*,16.0%,3.55µM*,3.55µM*,0.517µM*
Cc1ccc(S(=O)(=O)c2cnc(SCC(=O)Nc3ccccc3C(F)(F)F)[nH]c2=O)cc1C,.,10.7µM*,-7.6%,.,.,.
O=C(COc1cccc(NC(=O)c2ccccc2)c1)c1ccccc1,3.9%,15.1µM*,.,-2.6%,-3.0%,-0.5%
COc1ccc(S(=O)(=O)N2CCCCCC2)cc1C(=O)NCc1ccccc1Cl,?,-7.8%,.,1.7%,-6.8%,1.5%
Cc1ccc(C(=O)COC(=O)c2cc(-c3cccs3)nc3ccccc23)cc1,.,2.39µM*,-1.8%,.,.,.
CCOC(=O)c1cc(CC)sc1NC(=O)c1cc([N+](=O)[O-])ccc1N1CCOCC1,-4.4%,1.7%,0.3%,-19.6%,-15.1%,1.9%
Cc1ccc2c(c1)C1(OCCCO1)C(=O)N2CC#N,0.6%,-5.8%,.,1.7%,-1.4%,-1.8%
O=C(O)c1c(NC(=O)N2CCOCC2)sc2c1CCCC2,?,?,.,-7.1%,1.1%,0.7%
O=C(Cc1ccc(F)cc1)NCCS(=O)(=O)N1CCN(c2ccccc2)CC1,?,-0.4%,.,-2.5%,-7.6%,-2.1%
CCOC(=O)c1ccc(NC(=O)CCc2ccc(C)o2)cc1,-21.0%,-11.4%,-28.2%,1.5%,-1.5%,3.0%
Cc1cc(N2CCN(C)CC2)nc2ccc(NC(=O)Nc3cccc(Cl)c3)cc12,.,13.5µM*,.,.,.,.
CCNC(=O)CSc1nnc(-c2cccs2)o1,-0.6%,-2.9%,22.3%,-3.9%,-6.8%,2.9%
N#CCOC(=O)C1c2ccccc2Oc2ccccc21,8.9%,-1.6%,.,3.6%,-1.2%,0.8%
CCOC(=O)Cc1csc(NC(=O)c2ccc3ccccc3n2)n1,27.9%,15.1µM*,.,1µM*,1.58µM*,-6.8%
